Laboratory results as given in PubChem BioAssay (EPA / NIEHS).
Active and inactive are the calls of the source. Rule for the calls: active = hit-call score of the fitted dose curve at least 0.9, where 1 is the maximum; inactive = score below 0.9.

Assay: ATG_TCF_b_cat_CIS: Attagene CIS-FACTORIAL HepG2 Assay for human T-Cell-Factor with beta-catenin (TCF/b-cat) (AID 2282965)
Conditions: HepG2 TCF/beta-catenin cis-reporter transcription, actives raise or lower the signal
Procedure: ATG_CIS is a cell-based, multiplexed-readout assay that uses HepG2, a human liver cell line, with measurements taken at 24 hours after chemical dosing in a 24-well plate.ATG_TCF_b_cat_CIS is one of 52 assay component(s) measured or calculated from the ATG_CIS assay. It is designed to make measurements of mRNA induction, a form of inducible reporter, as detected with fluorescence intensity signals by Reverse transcription polymerase chain reaction (RT-PCR) and Capillary electrophoresis technology.Data from the assay component ATG_TCF_b_cat_CIS was analyzed into 1 assay endpoint. This assay endpoint, ATG_TCF_b_cat_CIS, was analyzed with bidirectional fitting relative to DMSO as the negative control and baseline of activity. Using a type of inducible reporter, measures of mRNA for gain or loss-of-signal activity can be used to understand the reporter gene at the transcription factor-level as they relate to the gene TCF7 and TCF7L2 and LEF1 and TCF7L1. Furthermore, this assay endpoint can be referred to as a primary readout, because this assay has produced multiple assay endpoints where this one serves a reporter gene function. To generalize the intended target to other relatable targets, this assay endpoint is annotated to the dna binding intended target family, where the subfamily is HMG box protein.
Human liver HepG2 cells are transiently transfected with multiple reporter transcription units (MRTUs) in 6-well plates using FuGene 6 reagent (Roche; 3 ml FuGene/1 mg DNA). The MRTU constructs are regulated by a cis-regulating element (promoter). […] A major difference between the CIS and TRANS system is that in CIS activities of endogenous TFs are measured, whereas the TRANS assay evaluates changes in activities of exogenous, chimeric NR-Gal4 proteins. […] At the end of 24 hour incubation, total RNA was isolated using TriZol reagent (Invitrogen). The isolated RNA is then reverse-transcribed using oligo(dT) primer and Mo-MLV reverse transcriptase (Invitrogen) with DNAse I (Ambion) treatment for 30 min. The one-tenth of the produced cDNA was amplified by PCR using Taq DNA polymerase (Invitrogen) and two reporter sequence-specific primers. The PCR products were fluorescently labeled by primer extension with 6-arboxyfluorescein (6-FAM) 5'-labeled reporter sequence-specific primer (2 min at 95 C, 20 s at 68 C and 10 min at 72 C) and these products were digested with 5U of HpaI (New England Biolabs) for 2h at 37 C. The fragments were purified using Qiaquick PCR columns (Qiagen), analyzed on an ABI 3130xL genetic analyzer (Applied Biosystems) with peak positions identified by using a set of X-rhodamine (ROX)-labeled MapMarker1000 molecular weight standards (BioVentures). The raw capillary electrophoresis data was processed using Attagraph software (Attagene).

**Q.** For `CCCC(C)C(=O)OCC` (stereo not given), which outcome is on record?
**A.** inactive

**Q.** Which outcome does the source give for `CO[Si](CCCS)(OC)OC` here?
**A.** inactive

**Q.** Which outcome does the source give for `O=C(O)c1cc(O)c2ccccc2c1O` here?
**A.** inactive

**Q.** With `Cc1c(Cl)cccc1Cl` as the molecule, how does the outcome read?
**A.** inactive

**Q.** Which AC50 does the source give for `O=C(Oc1ccccc1)c1ccccc1C(=O)Oc1ccccc1` here?
**A.** 51.4 µM (active)

**Q.** For `Cc1cc(C)n(CO)n1`, which outcome is on record?
**A.** inactive

**Q.** Which outcome does the source give for `CCCCCC1=CCCC1=O` here?
**A.** inactive

**Q.** Which outcome does the source give for `COc1ccc(C(=O)c2ccccc2)c(O)c1` here?
**A.** inactive

**Q.** Which outcome does the source give for `CCc1cccc(CC)c1` here?
**A.** inactive

**Q.** With `C[Si]1(C)O[Si](C)(C)O[Si](C)(C)O[Si](C)(C)O[Si](C)(C)O1` as the molecule, how does the outcome read?
**A.** inactive

**Q.** For `CC(C)=CCl`, which outcome is on record?
**A.** inactive

**Q.** Which outcome does the source give for `COC(Cc1ccccc1)OC` here?
**A.** inactive

**Q.** For `Nc1ccc(C(=O)OCCCOC(=O)c2ccc(N)cc2)cc1`, which outcome is on record?
**A.** inactive

**Q.** For `CCC[Si](OC)(OC)OC`, which outcome is on record?
**A.** inactive

**Q.** For `CCC1(C)C(=O)N(Cl)C(=O)N1Cl` (stereo not given), which AC50 is on record?
**A.** 52.2 µM (active)

**Q.** Which outcome does the source give for `COC(=O)c1ccc(C(=O)OC)c(C(=O)OC)c1` here?
**A.** inactive

**Q.** For `[Cl][Eu]([Cl])[Cl]`, which outcome is on record?
**A.** inactive

**Q.** Which outcome does the source give for `c1ccc(-c2nc3ccccc3[nH]2)cc1` here?
**A.** inactive

**Q.** For `Nc1ccnc(=O)[nH]1`, which outcome is on record?
**A.** inactive

**Q.** With `CCCCNS(=O)(=O)c1ccc(C)cc1` as the molecule, how does the outcome read?
**A.** inactive

**Q.** Which outcome does the source give for `CCNc1nc(NC(C)(C)C)nc(OC)n1` here?
**A.** inactive

**Q.** Which outcome does the source give for `Nc1ccc(O)c([N+](=O)[O-])c1` here?
**A.** inactive

**Q.** Which AC50 does the source give for `c1ccc(Nc2cccc3ccccc23)cc1` here?
**A.** 50.8 µM (active)

**Q.** Which outcome does the source give for `CCCCC1C(=O)N(c2ccccc2)N(c2ccccc2)C1=O` here?
**A.** inactive

**Q.** Which outcome does the source give for `CCCCC(CC)COC(=O)/C=C/c1ccc(OC)cc1` (stereo not given) here?
**A.** inactive

**Q.** With `CC1=CC=C(C(C)C)CC1` as the molecule, how does the outcome read?
**A.** inactive

**Q.** With `CCCCOC(=O)C(C)CC` (stereo not given) as the molecule, how does the outcome read?
**A.** inactive

**Q.** For `CC(C)c1cccc(C(C)C)c1N`, which outcome is on record?
**A.** inactive

**Q.** Which outcome does the source give for `CC(C)=NNC(N)=S` here?
**A.** inactive

**Q.** Which outcome does the source give for `C=C(C)C1CC=C(C)C(OC(C)=O)C1` (stereo not given) here?
**A.** inactive

**Q.** With `CN1CCN(C)CC1` as the molecule, how does the outcome read?
**A.** inactive

**Q.** With `C=CCNCC=C` as the molecule, how does the outcome read?
**A.** inactive

**Q.** With `CN(C)c1ccc2nc3ccc(=[N+](C)C)cc-3sc2c1` as the molecule, how does the outcome read?
**A.** inactive

**Q.** With `CCc1cccc(C)c1N(C(=O)CS(=O)(=O)O)C(C)COC` (stereo not given) as the molecule, how does the outcome read?
**A.** inactive

**Q.** With `CC(C)(CO)C(O)C(=O)NCCCO` (stereo not given) as the molecule, how does the outcome read?
**A.** inactive

**Q.** Which outcome does the source give for `CCCCC(=O)O` here?
**A.** inactive

**Q.** With `C=CC(=O)OCCCCCCCC(C)C` as the molecule, how does the outcome read?
**A.** inactive

**Q.** With `COc1ccc(C(=O)/C(Br)=C\C(=O)O)cc1` as the molecule, how does the outcome read?
**A.** inactive

**Q.** With `C=C(C)C(=O)OCCOC(=O)C(=C)C` as the molecule, how does the outcome read?
**A.** inactive

**Q.** With `CCCSSCCC` as the molecule, how does the outcome read?
**A.** inactive
